{"source": "PubChem BioAssay AID588397", "about": "(National Center for Advancing Translational Sciences (NCATS), 2011)", "note": "Hit rate of the full screen: of about 1,300 compounds, about 1,000 (77%) were called active. About 7% were inconclusive and are not listed. The call rests on the fitted dose curve; in most records, active means well fitted inhibition curve with a large enough effect; inconclusive means small, poorly fitted or top-dose-only effect; inactive means no such curve, though single readings can be large or run the other way. The set was probably picked from earlier hits. The list shows a part of the results. Potency means the concentration at half of the fitted maximal effect.", "data": [{"test": "qHTS of small molecules that selectively kill Giardia lamblia: Hit Validation;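 further: viability measured as ATP content by luminescence so killing lowers signal; trophozoites exposed to compounds for 48 h anaerobically at 37 °C; nearly all actives have a fitted effect of over 65% in size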.", "conditions": "Giardia lamblia trophozoite viability, dose-response; series mostly up to 38.3 µM", "procedure,_shortened": "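Each well holds 100 Giardia trophozoites and compound. After two days (48 hrs) at 37 deg C in anaerobic conditions, ATP is quantified by luminescence.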", "values": [{"compound": "Cc1cccc(NC(=O)c2ccc([N+](=O)[O-])s2)c1C", "Potency": "3.26 µM (active)"}, {"compound": "Cc1ccc(C(=O)NC(=O)OCCn2c(C)cnc2[N+](=O)[O-])cc1", "Potency": "0.183 µM (active)"}, {"compound": "Cc1[nH]n(C2=NCCS2)c(=O)c1N=Nc1cccc(C(F)(F)F)c1", "Potency": "6.5 µM (active)"}, {"compound": "CC(=O)CSc1ccc(-c2nc3cc(C)c(C)cc3[nH]2)cn1", "Potency": "2.05 µM (active)"}, {"compound": "Cc1nc2c(N=Nc3ccccc3F)c(N)nn2c(N)c1C#N", "Potency": "4.6 µM (active)"}, {"compound": "Cc1cnc([N+](=O)[O-])n1CCOC(=O)NC(=O)c1cccc(F)c1", "Potency": "0.65 µM (active)"}, {"compound": "O=[N+]([O-])c1cc(C(F)(F)F)ccc1Oc1cccnc1[N+](=O)[O-]", "Potency": "4.1 µM (active)"}, {"compound": "N#Cc1c(Nc2ccccc2)[n+]([O-])c2ccc(Cl)cc2[n+]1[O-]", "Potency": "1.63 µM (active)"}, {"compound": "COc1ccc(C(=O)c2c3ccc(C(F)(F)F)cc3[n+]([O-])n2CCCN)cc1", "Potency": "1.3 µM (active)"}, {"compound": "CC(=O)Nc1ccc(NS(=O)(=O)c2ccc(C)cc2)c([N+](=O)[O-])c1", "Potency": "0.516 µM (active)"}, {"compound": "CCOC(=O)Cc1csc(SCC(=O)NC2CCCCC2)n1", "Potency": "inactive"}, {"compound": "O=C(Nc1ccc2nc(-c3ccco3)[nH]c2c1)c1cccs1", "Potency": "5.79 µM (active)"}, {"compound": "O=C(Nc1nc2cc3c(cc2s1)OCCO3)c1ccc([N+](=O)[O-])o1", "Potency": "0.579 µM (active)"}, {"compound": "Cc1cc(N2CCN(C)CC2)nc2ccc(NC(=S)N3CCN(c4ccc(F)cc4)CC3)cc12", "Potency": "1.3 µM (active)"}, {"compound": "O=C(/C=C/c1ccc([N+](=O)[O-])s1)N1CCCCC1", "Potency": "1.45 µM (active)"}, {"compound": "Cc1ccccc1C(=O)Nc1ccc2c(c1)OCCO2", "Potency": "3.65 µM (active)"}, {"compound": "O=C(N/N=C\\c1ccc([N+](=O)[O-])s1)c1cncc(Br)c1", "Potency": "2.9 µM (active)"}, {"compound": "O=C(NCC1CCN(Cc2ccc(F)cc2)CC1)Nc1cc(F)ccc1F", "Potency": "inactive"}, {"compound": "c1ccc(CCNc2ncnc3nc[nH]c23)cc1", "Potency": "inactive"}, {"compound": "O=C1c2ccc3c4c(ccc(c24)C(=O)N1CCCCO)C(=O)N(CCCCO)C3=O", "Potency": "1.83 µM (active)"}, {"compound": "O=C(Nc1cccc(Cl)c1N1CCOCC1)c1ccc([N+](=O)[O-])o1", "Potency": "1.3 µM (active)"}, {"compound": "O=C(Nc1ccccc1)Nc1ncc([N+](=O)[O-])s1", "Potency": "4.1 µM (active)"}, {"compound": "Cc1cc(N2CCN(C)CC2)nc2ccc(NC(=S)N3CCN(c4cccc(Cl)c4)CC3)cc12", "Potency": "1.16 µM (active)"}, {"compound": "Cc1ccc(C(=O)Nc2ccc3c(c2)OCCO3)o1", "Potency": "7.29 µM (active)"}, {"compound": "Cc1csc(NC(=O)c2cn3ccccc3n2)n1", "Potency": "1.63 µM (active)"}, {"compound": "N#Cc1sc(NCc2cccc(Cl)c2)nc1Cl", "Potency": "23.1 µM (active)"}, {"compound": "O=C(N/N=C/c1ccc([N+](=O)[O-])s1)C(O)c1ccccc1", "note": "(stereo unspecified)", "Potency": "2.9 µM (active)"}, {"compound": "Cc1cccc(NC(=O)CN2C(=O)S/C(=C\\c3ccc(O)c([N+](=O)[O-])c3)C2=O)c1", "Potency": "1.3 µM (active)"}, {"compound": "COc1ccc(NS(=O)(=O)c2ccc(C)cc2)c([N+](=O)[O-])c1", "Potency": "1.83 µM (active)"}, {"compound": "CC(Oc1cccnc1[N+](=O)[O-])C(=O)Nc1cccc(Cl)c1", "note": "(stereo unspecified)", "Potency": "3.65 µM (active)"}, {"compound": "O=c1c([N+](=O)[O-])cccn1Cc1cccc(Cl)c1", "Potency": "4.6 µM (active)"}, {"compound": "CN=c1c([N+](=O)[O-])nn(-c2ccc3c(c2)OCCO3)n1O", "Potency": "4.1 µM (active)"}, {"compound": "Cc1cc(C)nc(N/N=C/c2ccc(Cl)cc2)n1", "Potency": "inactive"}, {"compound": "COc1ccccc1CN=c1c([N+](=O)[O-])nn(-c2ccc3c(c2)OCCO3)n1O", "Potency": "4.6 µM (active)"}, {"compound": "CCCCC(CC)C(=O)Nc1ncc([N+](=O)[O-])s1", "note": "(stereo unspecified)", "Potency": "0.23 µM (active)"}, {"compound": "O=C(NNC(=O)c1ccncc1)Nc1cccc([N+](=O)[O-])c1", "Potency": "inactive"}, {"compound": "NC(=O)CCn1c(C(=O)c2cccc([N+](=O)[O-])c2)c2ccccc2[n+]1[O-]", "Potency": "4.1 µM (active)"}, {"compound": "CN(C(=O)c1cc([N+](=O)[O-])ccc1NCc1cccnc1)c1ccccc1", "Potency": "inactive"}, {"compound": "N#Cc1nc(-c2ccc(OCc3ccccc3)cc2)oc1N1CCC(C(N)=O)CC1", "Potency": "inactive"}, {"compound": "N#C/C(=C\\c1ccc(O)c([N+](=O)[O-])c1)c1nc2ccccc2s1", "Potency": "1.83 µM (active)"}, {"compound": "Cc1cc(N2CCN(C)CC2)nc2ccc(NC(=S)N3CCN(c4ccc(Cl)cc4)CC3)cc12", "Potency": "1.16 µM (active)"}, {"compound": "CCc1cccc(N=c2c([N+](=O)[O-])nn(-c3ccc4c(c3)OCCO4)n2O)c1", "Potency": "0.818 µM (active)"}, {"compound": "N=NC(=O)c1ccccc1Nc1c(O)[nH]c2ccccc12", "Potency": "1.03 µM (active)"}, {"compound": "O=C(Nc1ccc(S(=O)(=O)N2CCCC2)cc1)c1ccc([N+](=O)[O-])o1", "Potency": "1.16 µM (active)"}, {"compound": "O=C(/C=C/c1ccc([N+](=O)[O-])s1)N1CCN(c2ccccc2)CC1", "Potency": "1.45 µM (active)"}, {"compound": "CC(C)(C)n1nc(-c2ccc(Cl)cc2)c2c(N)ncnc21", "Potency": "14.5 µM (active)"}, {"compound": "C=Cc1ccc(CN2CCCN(Cc3ccc(F)cc3)S2(=O)=O)cc1", "Potency": "inactive"}, {"compound": "COc1ccc(CNC(=O)COc2cccnc2[N+](=O)[O-])cc1OC", "Potency": "11.6 µM (active)"}, {"compound": "O=C(COc1cccnc1[N+](=O)[O-])Nc1ccc(F)cc1", "Potency": "5.79 µM (active)"}, {"compound": "COc1ccc(CCN=c2c([N+](=O)[O-])nn(-c3cccc(C)c3)n2O)cc1OC", "Potency": "5.16 µM (active)"}, {"compound": "CN(C)c1ccc(/C=C/c2ccc3ccccc3n2)cc1", "Potency": "0.46 µM (active)"}, {"compound": "Cc1ccc(C(=O)c2c3ccc([N+](=O)[O-])cc3[n+]([O-])n2CCCN)cc1", "Potency": "4.6 µM (active)"}, {"compound": "COCc1ccc(C(=O)N2CCCC(C(=O)c3ccc(Cl)cc3C)C2)o1", "note": "(stereo unspecified)", "Potency": "inactive"}, {"compound": "COC(=O)c1ccccc1NC(=O)N1c2ccccc2Sc2ccccc21", "Potency": "0.918 µM (active)"}, {"compound": "CC(C)Cn1[nH]c2c3c(ccc2c1=O)C(=O)c1ccccc1C3=O", "Potency": "1.45 µM (active)"}, {"compound": "CC(=O)N1CCN(c2ccc(S(C)(=O)=O)cc2[N+](=O)[O-])CC1", "Potency": "1.03 µM (active)"}, {"compound": "COc1ccc2c(c1)[n+](=O)c(C(C)=O)c(C)n2[O-]", "Potency": "4.1 µM (active)"}, {"compound": "CCN(CC)CCNC(=O)c1ccc(NC(=O)COc2ccc3c(c2)CCC3)cc1", "Potency": "inactive"}, {"compound": "O=C(COc1cccnc1[N+](=O)[O-])NCc1cccs1", "Potency": "8.18 µM (active)"}, {"compound": "COc1ccccc1C(=O)C1CCCN(C(=O)c2ccco2)C1", "note": "(stereo unspecified)", "Potency": "inactive"}, {"compound": "O=C(NCC1CCN(Cc2ccccc2F)CC1)Nc1ccccc1F", "Potency": "inactive"}, {"compound": "O=C(NCCCO)c1cc([N+](=O)[O-])cc2c1C=Cc1ccccc1O2", "Potency": "11.6 µM (active)"}, {"compound": "Nc1nc(Cl)nc2c1ncn2C1CC(O)C(CO)O1", "note": "(stereo unspecified)", "Potency": "0.115 µM (active)"}, {"compound": "CCOC(=O)C1CCN(c2c([N+](=O)[O-])c(C(Cl)Cl)nn2-c2ccccc2)CC1", "Potency": "2.9 µM (active)"}, {"compound": "NC(=O)c1ccc(NC(=O)COc2ccc([N+](=O)[O-])cc2Cl)cc1", "Potency": "1.16 µM (active)"}, {"compound": "O=C(N/N=C/c1ccc([N+](=O)[O-])s1)c1cccnc1", "Potency": "2.31 µM (active)"}, {"compound": "Cc1ccc(CN=c2c([N+](=O)[O-])nn(-c3ccc4c(c3)OCCO4)n2O)cc1", "Potency": "3.65 µM (active)"}, {"compound": "CSCCC(NC(=O)c1ccco1)C(=O)OCc1cc([N+](=O)[O-])cc2c1OCOC2", "note": "(stereo unspecified)", "Potency": "4.6 µM (active)"}, {"compound": "O=C(CNc1ccc2ccccc2c1)N/N=C/c1ccc([N+](=O)[O-])o1", "Potency": "1.03 µM (active)"}, {"compound": "Cc1cccc(N2CCN(C(=S)Nc3ccc4nc(N5CCN(C)CC5)cc(C)c4c3)CC2C)c1", "note": "(stereo unspecified)", "Potency": "4.1 µM (active)"}, {"compound": "Cc1c(Nc2nc3ccccc3n3cnnc23)cccc1[N+](=O)[O-]", "Potency": "9.18 µM (active)"}, {"compound": "Cc1onc(-c2ccccc2)c1NC(=O)N(Cc1ccccc1)C(C)C", "Potency": "inactive"}, {"compound": "COC1C(OC(=O)/C=C/C=C/C=C/C=C/C(=O)O)CCC2(CO2)C1C1(C)OC1CC=C(C)C", "note": "(stereo unspecified) (tested in a mixture with another compound)", "Potency": "0.0015 µM (active)"}, {"compound": "CC(=O)c1cccc(NC(=O)c2ccc([N+](=O)[O-])o2)c1", "Potency": "1.16 µM (active)"}, {"compound": "O=C(N/N=C/c1ccc([N+](=O)[O-])o1)C1CCCC1", "Potency": "0.516 µM (active)"}, {"compound": "CCCc1nc2c(=O)n(C)c(=O)nc-2n(C)n1", "Potency": "0.326 µM (active)"}, {"compound": "Cc1ccc(C(=O)N/N=C/c2ccc([N+](=O)[O-])s2)cc1", "Potency": "1.03 µM (active)"}, {"compound": "COc1cc(SC)ccc1C(=O)Nc1nc2ccccc2[nH]1", "Potency": "0.146 µM (active)"}, {"compound": "CCOC(=O)C1=C(C)N=c2s/c(=C/c3cccc([N+](=O)[O-])c3O)c(=O)n2C1c1cc(OC)c(OC)c(OC)c1", "note": "(stereo unspecified)", "Potency": "2.9 µM (active)"}, {"compound": "Cc1ccc(NC(=S)N/N=C/c2ccc([N+](=O)[O-])s2)cc1", "Potency": "2.31 µM (active)"}, {"compound": "COc1ccc(-c2nc3c(=O)n(C)c(=O)nc-3n(C)n2)cc1", "Potency": "0.163 µM (active)"}, {"compound": "COC(=O)/C(=C\\c1ccc([N+](=O)[O-])o1)NC(=O)c1ccccc1", "Potency": "1.03 µM (active)"}, {"compound": "CCN(CC)C(=O)CSc1nnc2nnc3cc(Cl)ccc3n12", "Potency": "1.3 µM (active)"}, {"compound": "COc1ccc(Cc2nnc(NC(=O)Nc3ccccc3F)s2)cc1OC", "Potency": "inactive"}, {"compound": "CCC(Oc1ccccc1)C(=O)Nc1ncc([N+](=O)[O-])s1", "note": "(stereo unspecified)", "Potency": "0.103 µM (active)"}, {"compound": "CC(OC(=O)c1ccc(Cl)nc1)C(=O)NC1CCCC1", "note": "(stereo unspecified)", "Potency": "inactive"}, {"compound": "Cc1ncc([N+](=O)[O-])n1CCOC(=O)NC(NCc1ccccc1Cl)C(Cl)(Cl)Cl", "note": "(stereo unspecified)", "Potency": "0.146 µM (active)"}, {"compound": "O=c1[nH]c2cccnc2n1-c1ccc([N+](=O)[O-])cc1", "Potency": "1.83 µM (active)"}, {"compound": "NC(=O)c1ccc(Nc2ccc([N+](=O)[O-])cc2[N+](=O)[O-])cc1", "Potency": "2.9 µM (active)"}, {"compound": "CCN(CC)CCOC(=O)c1ccc(N/C=C(/C#N)c2nc(-c3ccc4c(c3)OCO4)cs2)cc1", "Potency": "2.05 µM (active)"}, {"compound": "Cc1c(C(=O)c2ccc(Cl)cc2[N+](=O)[O-])c2ccccn2c1CCC#N", "Potency": "0.41 µM (active)"}]}]}
